DT40 TDP1 CPT – growth inhibition of DT40 Tdp1-/-;hTDP1 cells with camptothecin (screen for TDP1 inhibitors). actives 12% (n = 420,000). Potency, µM (highest dose often 46.2 µM), hits mostly inhibitors. chicken DT40 Tdp1-/-;hTDP1 cells + 20 nM CPT, ATP luminescence, 48 h. AID 686979; also: nearly all actives have a fitted effect of over 55% in size
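Cell growth measured by CellTiter-Glo luminescence after a minimum 48 h, 37 C compound exposure with 20 nM CPT in Tdp1-knockout DT40 cells stably expressing hTDP1, seeded 400/well; qHTS titration format.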
KB-3-1 tox – kills parental KB-3-1 adenocarcinoma cells; Potency, µM (series often up to 46.1 µM), usual class: cytotoxic; KB-3-1 viability, CellTiter-Glo ATP luminescence, 72 h; actives 1.4% (n = 400,000); AID 1347075; also: nearly all actives have a fitted effect of over 60% in size
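Luminescent ATP read-out (CellTiter-Glo) measures survival of drug-naive KB-3-1 cells after 72 h compound exposure at 37 °C. Titration series was screened from lowest to highest concentration, with DMSO vehicle plates as background controls.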
KB-V1 MDR tox – KB-V1 MDR subline cytotoxicity | actives 3.4% (n = 400,000) | KB-V1 MDR cells viability, CellTiter-Glo, 72 h | AID 1347076 | Potency, µM (titrated, usually from 46.1 µM), usual class: cytotoxic; also: nearly all actives have a fitted effect of over 60% in size
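qHTS viability screen in drug-selected KB-V1 MDR cells: 72 h compound treatment at 37 degrees C, ATP luminescence end point.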
HT1080 IDH1KD tx – kills HT-1080 cells with IDH1 knockdown. HT-1080 IDH1 knockdown viability, ATP luminescence, 48 h. Potency, µM (titrated, usually from 46.1 µM), actives largely listed as cytotoxic. actives 2% (n = 360,000)
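After a 2 h attachment period, IDH1KD HT-1080 cells took pin-transferred compound for 48 h at 37 °C; ATP-based luminescence after 10 min room-temperature reagent incubation reported viability.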
HT1080-NT tox – kills 2HG-producing HT-1080-NT fibrosarcoma cells; actives 1.6% (n = 360,000); AID 686970; HT-1080-NT fibrosarcoma viability, CellTiter-Glo ATP luminescence, 48 h; Potency, µM (titrated, usually from 46.1 µM), most hits filed as cytotoxic;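 also: NT is the 2HG producing partner of a matched IDH1 knockdown line; nearly all actives have a fitted effect of over 55% in size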
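A 48-hour cytotoxicity screen used HT-1080-NT cells plated 2 hours before compound delivery. ATP-based CellTiter-Glo luminescence measured viability, normalized to DMSO and no-cell controls.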
TDP1 cell noCPT – qHTS for Inhibitors of human tyrosyl-DNA phosphodiesterase 1 (TDP1): qHTS in cells in absence of CPT | DT40 Tdp1-/- hTDP1 cells, no CPT, ATP luminescence, 48 h | Potency, µM (titrated, usually from 46.2 µM), actives largely listed as inhibitors | actives 15% (n = 420,000) | AID 686978, 2013; also: nearly all actives have a fitted effect of over 55% in size
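Luminescent ATP content (CellTiter-Glo) served as the growth readout. Knockout chicken DT40 cells expressing human TDP1 were exposed to compounds without camptothecin for a minimum 48 hr at 37 °C.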
Numbers stand for hits; . = inactive; ? = inconclusive; / = no result given. Sampled rows, rich in hits. Any-hit rate of the full collection: about 19%. Calls follow the shape of the dose curve; as a rule, active = well fitted curve in the direction sought with a large enough effect; inconclusive = small, poorly fitted or top-dose-only effect, or another doubt; inactive = no such curve, though single readings can be large; an effect the other way counts as inactive or inconclusive.

SMILES	DT40 TDP1 CPT	KB-3-1 tox	KB-V1 MDR tox	HT1080 IDH1KD tx	HT1080-NT tox	TDP1 cell noCPT
Cc1nc2c(C(=O)N3CCN(C)CC3)cnn2c(C)c1Cc1ccc(Cl)cc1	.	.	.	.	.	.
Cc1ccc(-n2ncc3c2CCCC3NC(=O)CSc2ccccn2)cc1C (stereo not given)	?	.	.	.	.	?
O=C(CCNS(=O)(=O)c1ccc(Cl)cc1)N1CCN(c2ccccn2)CC1	.	.	.	.	.	?
CN[C@H]1CCc2cc(OC)c(OC)c(OC)c2-c2ccc(N(C)CC(OC)OC)c(=O)cc21	7.3µM	2.6µM	?	?	4.1µM	6.5µM
CC1CCN(c2ccc(-c3cccc(NS(=O)(=O)c4ccc(Cl)s4)c3)nn2)CC1	.	.	.	/	/	.
CCOC(=O)c1c(C)nc2c(c1-c1cc(OC)ccc1OC)C(=O)CC(C)(C)C2	.	.	?	.	.	.
CCOc1cc(CNCCc2ccc(S(N)(=O)=O)cc2)cc(Cl)c1OCc1ccccc1	13µM	.	?	18µM	14µM	?
CCCC(=O)NC1CCCc2c1cnn2-c1ccc(C)c(C)c1 (stereo not given)	.	.	?	.	.	?
N#Cc1c(N2CCOCC2)nsc1-c1ccc(C(F)(F)F)cc1	?	.	.	.	.	?
NC(=O)C1CCCN(C(=O)c2ccc(-c3cccc(Cl)c3Cl)o2)C1 (stereo not given)	.	.	.	.	?	?
CCCCCNCc1cccc(Br)c1	?	.	.	.	.	.
O=C(N/N=C/c1cccc(Oc2ccccc2)c1)c1cccc(Br)c1	?	.	.	.	.	21µM
O=C(Nc1ccccc1)c1cc([N+](=O)[O-])ccc1N1CCCCC1	?	.	.	.	.	?
COc1ccc(CNC(=O)c2ccc(NC(=O)N3CCSc4ccccc43)cc2)cc1	?	.	.	/	/	?
CC1CCc2nn(CC(=O)NCCCN3CCCC3=O)cc2C1 (stereo not given)	.	.	.	.	.	.
CCOC(=O)C1=C(N)n2c(s/c(=C\c3cccs3)c2=O)=C(C(=O)OCC)C1c1cccs1 (stereo not given)	4.1µM	10µM	13µM	2.6µM	?	6.5µM
O=C1CC(N2CCN(c3ccc(O)cc3)CC2)C(=O)N1Cc1cccs1 (stereo not given)	.	.	.	?	?	?
CCN(CC(=O)Nc1ccccc1OC)C(=O)CSCC(=O)Nc1ccc(OC)cc1	.	.	?	?	18.4µM	.
Cc1ccc2c(c1)N(C(=O)CCC(=O)NCc1cccc(Cl)c1)CC(C)O2 (stereo not given)	?	.	.	.	.	16.4µM
CN(C)c1ccc(/C=C/c2ccccn2)cc1	1.4µM	?	.	/	/	4.5µM
COc1ccc(N2CCN(C(=O)c3cc4c(-c5cccc(OC)c5)nn(C)c4s3)CC2)cc1	?	.	.	.	.	15µM
Cc1ccc2nc(C3CCCN(C(=S)Nc4ccccc4C)C3)[nH]c2c1 (stereo not given)	?	.	.	.	.	21µM
Cc1ccc(N2C(=O)C3CCC(C)(C2=O)C3(C)C)cc1 (stereo not given)	.	.	?	.	.	.
Cc1ccccc1C(=O)NNC(=S)NC(=O)c1cccnc1	?	?	.	.	.	?
CC(=O)NCCC(=O)Nc1cc(S(=O)(=O)N2CCCCC2)ccc1N1CCCCC1	?	.	.	.	.	23µM
SMILES	DT40 TDP1 CPT	KB-3-1 tox	KB-V1 MDR tox	HT1080 IDH1KD tx	HT1080-NT tox	TDP1 cell noCPT
CC(C)(C)c1ccc(Cc2n[nH]c(=S)[nH]c2=O)cc1	?	.	.	.	.	.
CNC(=O)C1CCN(Cc2cc3ccccc3n2Cc2cccc(C)c2)CC1	18µM	.	.	/	/	16µM
CCN(Cc1cnn(C)c1)C(=O)c1cc(COc2ccc3c(c2)CCCC3)on1	16µM	.	.	.	.	12µM
O=c1[nH]c(SCc2ccccc2)ncc1S(=O)(=O)c1ccccc1	.	/	/	.	.	.
CN(C)c1cc[n+](CC(=O)N2c3ccccc3Sc3ccccc32)cc1	2.06µM	?	.	.	?	2.91µM
CC(C)NC(=S)N/N=C1\CCCCC1C1CCCCC1 (stereo not given)	5.8µM	?	?	.	.	2.9µM
COc1ccc(C(=O)Nc2ccc3c(c2)CCCN3C(=O)c2cccs2)c(OC)c1	8.2µM	?	?	.	.	12µM
Cc1ccc2cc(C#N)c(N3CCN(C(=O)c4cccs4)CC3)nc2c1	?	.	?	.	.	21µM
CCc1nc2c(OCCn3cccc3)cccn2c1N(C)C(=O)c1cccs1	?	.	.	.	.	.
CN(C)C(=O)CCC(=O)NCC1Cc2cccc(-c3ccccc3C(F)(F)F)c2O1 (stereo not given)	?	/	/	/	/	.
O=C(NCCc1ccccc1Cl)C1CCC(=O)N(C2CCCCCC2)C1 (stereo not given)	?	.	.	.	.	.
O=C(Nc1ccc(-c2nc3ccccc3[nH]2)cc1)C1CCCO1 (stereo not given)	18µM	?	?	11µM	10µM	15µM
OC(c1cccc(CN2CCCCC2)c1)c1ncc(-c2cccc3ccccc23)[nH]1 (stereo not given)	?	.	.	?	16µM	?
CCCn1c(SCC(=O)NCc2ccco2)nc2c1c(=O)n(C)c(=O)n2C	.	.	.	.	.	.
O=C(CCn1c(=O)[nH]c2ccccc2c1=O)N1CCN(c2cccc(C(F)(F)F)c2)CC1	16µM	.	.	.	.	18µM
O=C(COc1ccccc1[N+](=O)[O-])N(Cc1ccco1)C1CCS(=O)(=O)C1 (stereo not given)	.	.	.	.	.	.
COC(=O)C1=C(C(=O)OC)SC2(S1)C(C(=O)OC)=C(C(=O)OC)SC1=C2c2cc(C)ccc2NC1(C)C	21µM	.	.	.	.	15µM
Cc1ccc(CN2CCSc3ccc(C(=O)Nc4cc(C)cc(C)c4)cc32)cc1	?	.	.	/	/	?
CC(C)(C)CCN1CCC(CN2CCNC(=O)C2=O)CC1	.	?	.	.	.	.
